Test results as given in PubChem BioAssay (Tox21).
Records with an inconclusive call do not appear. The source made the active and inactive calls. Calls follow the shape of the dose curve; as a rule, active = well fitted cell-killing curve with a large enough effect in the repeat runs; inconclusive = weak or mixed curves, or effect the other way; inactive = no such curve, though single readings can be large or run the other way.

Assay: qHTS assay to identify small molecule agonists of the vitamin D receptor (VDR) signaling pathway - cell viability counter screen (AID 743224); also: nearly all actives have a fitted effect of over 50% in size
Settings: VDR-bla HEK293T viability, CellTiter-Glo luminescence, 16 h; series mostly up to 62.6 µM; activity change, negative = cytotoxicity: at the top concentration
Description: U.S. Tox21 Program National Center for Advancing Translational Sciences [NCATS] NIH Chemical Genomics Center [NCGC] U.S. Environmental Protection Agency [EPA] National Institutes of Environmental Health Sciences [NIEHS] National Toxicology Program [NTP] U.S. Food and Drug Administration [FDA] Tox21 Assay Overview: The vitamin D receptor (VDR), a member of nuclear hormone receptor superfamily, plays a critical role in calcium homeostasis and bone metabolism. It is also involved in cell differentiation and growth, and thrombogenicity. […] The cytotoxicity of the Tox21 compound library against the VDR-bla cell line was tested in parallel by measuring the cell viability using CellTiter-Glo assay (Promega, Madison, WI) in the same wells.
Tox21 Assay Protocol Summary: VDR-bla cells were dispensed at 2,000 cells/6 uL/well into black wall/clear-bottom 1536-well plates using a Multidrop Combi (Thermo Fisher Scientific, Waltham, MA) dispenser. After the assay plates were incubated at a 37C and 5% CO2 for 4 h, 23 nL of compounds dissolved in DMSO, positive controls or DMSO only was transferred to the assay plate by a Pintool station (Kalypsys, San Diego, CA). The plates were incubated at 37C and 5% CO2 for 16 h. After 1 uL of LiveBLAzerTM B/G FRET substrate was added using a Bioraptr Flying Reagent Dispenser (FRD) workstation (Beckman Coulter, Indianapolis, IN, USA), the plates were incubated at room temperature for 2 h, and fluorescence intensity was measured by an Envision plate reader (PerkinElmer, Shelton, CT). For cell viability readout that measures cytotoxicity, 3 ul/well of CellTiter-Glo reagent was added into the assay plates using a FRD. After 30 min incubation at room temperature, the luminescence intensity in the plates was measured using a ViewLux (PerkinElmer) plate reader.
% is scaled to controls: 0 for no effect and ±100 for the full control effect.

SMILES	activity change, negative = cytotoxicity
CCCCCCCCCCCCCCCCC(=O)O	8.6% (inactive)
COC(=O)c1cc(Cl)ccc1[N+](=O)[O-]	0.577% (inactive)
COc1ccc(/C=C/S(=O)(=O)NC(=O)c2ccc(C)cc2Cl)cc1	15.9% (inactive)
C[C@H](N)C(=O)N[C@@H](C)C(=O)NC1[C@H]2CN(c3nc4c(cc3F)c(=O)c(C(=O)O)cn4-c3ccc(F)cc3F)C[C@@H]12 (stereo not given in full)	0.182% (inactive)
CCCC(=O)OCCC(C)C	12.7% (inactive)
CC(C)CCCCCCCOC(=O)c1ccc(C(=O)OCCCCCCCC(C)C)c(C(=O)OCCCCCCCC(C)C)c1	16.5% (inactive)
CC(C)C/C=C(\C=O)c1ccccc1	0.145% (inactive)
COc1cc(C)c(Cc2cnc(N)nc2N)cc1OC	-1.64% (inactive)
CCOC(=O)CC(O)(CC(=O)OCC)C(=O)OCC	8.93% (inactive)
CC(=O)c1ccc(Cl)c(Cl)c1Cl	-0.506% (inactive)
CC1(COc2ccc(CC3SC(=O)NC3=O)cc2)CCCCC1 (stereo not given)	-8.67% (inactive)
COc1cc(CNC(=O)CCCC/C=C/C(C)C)ccc1O	-1.83% (inactive)
CC(C)(C)c1cc(C=O)cc(C(C)(C)C)c1O	3.62% (inactive)
Nc1nc(Cl)nc2c1ncn2[C@H]1C[C@H](O)[C@@H](CO)O1	9.57% (inactive)
C=CC(=O)OCCCCCCCCCC	15.7% (inactive)
C=C(C)C(=O)OCCCCCCCCCCOC(=O)C(=C)C	2.46% (inactive)
CCCCCCCCC(=O)OCC(C)OC(=O)CCCCCCCC (stereo not given)	5.39% [at 81.1 µM] (inactive)
CCCCCCCCCCCCSCCOCCO	5.36% (inactive)
Cc1nc(C)c(C)nc1C	2.24% (inactive)
COC(=O)/C=C/C(C)=C\C=C\C(C)=C\C=C\C=C(C)\C=C\C=C(C)\C=C\C(=O)O	9.81% (inactive)

SMILES	activity change, negative = cytotoxicity
O=Cc1ccc([N+](=O)[O-])cc1	1.66% [at 81.1 µM] (inactive)
CCC[Si](OC)(OC)OC	1.95% (inactive)
COc1ccc(C(=O)c2ccc(C)cc2)c(O)c1	-7.06% [at 81.1 µM] (inactive)
CCCCCCOC(=O)c1ccccc1	0.0526% (inactive)
CCOc1ccc(NC(C)=O)cc1N	-29.3% [at 81.1 µM] (inactive)
CCCCCCCCCCCCN1CCOCC1	1.67% (inactive)
CCCCCCC/C=C/C=O	-9.99% (inactive)
Cc1c(-c2cccnc2)c2ccccc2n1CCCCC(=O)O	-1.78% (inactive)
CC(C)(C)c1ccc(CCC=O)cc1	-4.16% (inactive)
CCCN(C1CCN(C(=O)C2CCNCC2)CC1)[C@@H]1CCc2ccc(OC)cc2C1	-24.8% (inactive)
O=C(O)c1cc(C(=O)O)c(C(=O)O)cc1C(=O)O	-6.08% (inactive)
O=C(c1ccco1)N1CCNCC1	-0.213% (inactive)
C/C(=C(\CCO)SS/C(CCO)=C(\C)N(C=O)Cc1cnc(C)nc1N)N(C=O)Cc1cnc(C)nc1N	6.94% (inactive)
O=c1[nH][nH]c2ccccc12	-14.1% [at 81.1 µM] (inactive)
Clc1cccc(C(c2ccc3nc[nH]c3c2)n2ccnc2)c1 (stereo not given)	9.53% (inactive)
NC(=O)c1ccccc1	4.29% [at 81.1 µM] (inactive)
CC(=O)Nc1cccc(N)c1	-14.4% [at 81.1 µM] (inactive)
O=C(OCCCCCOC(=O)c1ccccc1)c1ccccc1	10.1% (inactive)
O=S(=O)(O)c1cc(Cl)c(Cl)cc1Cl	7.89% (inactive)
O=c1c2ccccc2oc2ccccc12	0.51% (inactive)
